Assay results reported in PubChem BioAssay (NCATS).
Inconclusive results are not listed. The source made the active and inactive calls. Calls follow the shape of the dose curve; as a rule, active = well fitted inhibition curve with a large enough effect; inconclusive = small, poorly fitted or top-dose-only effect; inactive = flat fitted curve, though single readings scatter.

How the values were obtained:
Assay in all cases: qHTS profiling for inhibitors of Plasmodium falciparum proliferation (AID 504749); also: nearly all actives have a fitted effect of over 60% in size
Conditions in all cases: P. falciparum in erythrocytes, SYBR Green DNA, 72 h; series mostly up to 28.7 µM
ATS95 = test system: ATS95
How it was run: (§1)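 Quantitative HTS: compounds pinned into medium, infected erythrocytes added (0.3% parasitemia, 2.5% hematocrit), 72 h culture at 37 C under 5% CO2. Saponin/Triton lysis with SYBR Green I, overnight RT, then fluorescence read.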

C2A = test system: C2A
How it was run: as §1

CP185 = test system: CP185
How it was run: as §1

CP191 = test system: CP191
How it was run: as §1

CP192 = test system: CP192
How it was run: as §1

CP194 = test system: CP194
How it was run: as §1

CP201 = test system: CP201
How it was run: as §1

CP203 = test system: CP203
How it was run: as §1

CP211 = test system: CP211
How it was run: as §1

CP215 = test system: CP215
How it was run: as §1

CP217 = test system: CP217
How it was run: as §1

CP237 = test system: CP237
How it was run: as §1

CP238 = test system: CP238
How it was run: as §1

CP247 = test system: CP247
How it was run: as §1

CP250 = test system: CP250
How it was run: as §1

CP252 = test system: CP252
How it was run: as §1

CP256 = test system: CP256
How it was run: as §1

CP260 = test system: CP260
How it was run: as §1

CP262 = test system: CP262
How it was run: as §1

CP265 = test system: CP265
How it was run: as §1

Measured: Potency

CCCCC1(COC(=O)CCC(=O)O)C(=O)N(c2ccccc2)N(c2ccccc2)C1=O
inactive: all assays above

O=C1c2ccccc2S(=O)(=O)N1CCCCN1CCN(c2ncccn2)CC1
inactive: all assays above

CCCOC(=O)c1ccc(N)cc1
inactive: all assays above

CN1CCN(C(=O)C2CCCCC2)CC1
inactive: all assays above

CC(=O)Oc1cccc(O)c1
inactive: all assays above

O=C(O)CCCCC1CCSS1 (stereo not given)
inactive: all assays above

O=C(O)c1ccccc1OP(=O)(O)O
inactive: all assays above

CN/C(=C\[N+](=O)[O-])NCCSCc1csc(CN(C)C)n1
inactive: all assays above

O=C1CC[C@@H](C(=O)O)N1
inactive: all assays above

CC(=O)NCc1c(I)c(NC(C)=O)c(I)c(C(=O)O)c1I
inactive: all assays above

NNC(=O)CP(=O)(c1ccccc1)c1ccccc1
inactive: all assays above

O=C(O)CCC(=O)O
inactive: all assays above

CN1C(C)(C)CCCC1(C)C
inactive: all assays above

O=c1[nH]cnc2nc[nH]c12
inactive: all assays above
